What all share (assay): PBM; 200 nM protein, PBS
What all share (details): dsDNA, one strand shown

Assay [1] addresses HESX1 (Homo sapiens, UniProt Q9UBX0 95-180, R165K).
Assay [2] addresses CRX (Homo sapiens, UniProt O43186 26-111).
In assay [3] the target is PRRX1 (Homo sapiens, UniProt P54821 80-166, F113S).
Assay [4] deals with HESX1 (Homo sapiens, UniProt Q9UBX0 95-180).
The target in assay [5] is CRX (Homo sapiens, UniProt O43186 26-111, E42D).
In assay [6] the target is HESX1 (Homo sapiens, UniProt Q9UBX0 95-180, R109Q).
The target in assay [7] is HESX1 (Homo sapiens, UniProt Q9UBX0 95-180, P111T).
Assay [8] concerns the target HESX1 (Homo sapiens, UniProt Q9UBX0 95-180, F115L).
The target of assay [9] is CRX (Homo sapiens, UniProt O43186 26-111, R41L).
Assay [10] concerns the target PRRX1 (Homo sapiens, UniProt P54821 80-166).
Assay [11] has as its target HOXB6 (Homo sapiens, UniProt P17509 132-218, K202E).
Assay [12] has as its target HOXB6 (Homo sapiens, UniProt P17509 132-218).
In assay [13] the target is HOXA2 (Homo sapiens, UniProt O43364 129-215, R185T).
The target in assay [14] is HOXA2 (Homo sapiens, UniProt O43364 129-215, R185K).
The target of assay [15] is HOXA2 (Homo sapiens, UniProt O43364 129-215, Y150S).
Assay [16] concerns the target HOXA2 (Homo sapiens, UniProt O43364 129-215).
Assay [17] deals with ALX4 (Homo sapiens, UniProt Q9H161 200-286).
The target in assay [18] is ALX4 (Homo sapiens, UniProt Q9H161 200-286, Q225E).

This note sets out measurements from article PMC11006913.

Chain of HESX1 (Homo sapiens, UniProt Q9UBX0 95-180) (Q9UBX0 95-180): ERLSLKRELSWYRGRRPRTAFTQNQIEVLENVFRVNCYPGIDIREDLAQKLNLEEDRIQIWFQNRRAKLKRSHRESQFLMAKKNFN
Chain of HESX1 (Homo sapiens, UniProt Q9UBX0 95-180, R165K) (Q9UBX0 95-180 R165K): as the sequence (Q9UBX0 95-180) above, with R71K counted along it
Chain of HESX1 (Homo sapiens, UniProt Q9UBX0 95-180, F115L) (Q9UBX0 95-180 F115L): as the sequence (Q9UBX0 95-180) above, with F21L counted along it
Chain of HESX1 (Homo sapiens, UniProt Q9UBX0 95-180, P111T) (Q9UBX0 95-180 P111T): as the sequence (Q9UBX0 95-180) above, with P17T counted along it
Chain of HESX1 (Homo sapiens, UniProt Q9UBX0 95-180, R109Q) (Q9UBX0 95-180 R109Q): as the sequence (Q9UBX0 95-180) above, with R15Q counted along it
Chain of HOXB6 (Homo sapiens, UniProt P17509 132-218, K202E) (P17509 132-218 K202E): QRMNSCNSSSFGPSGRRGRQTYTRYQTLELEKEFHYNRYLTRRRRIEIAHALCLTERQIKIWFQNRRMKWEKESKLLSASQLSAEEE
Chain of HOXB6 (Homo sapiens, UniProt P17509 132-218) (P17509 132-218): as the sequence (P17509 132-218 K202E) above, with E71K counted along it
Chain of HOXA2 (Homo sapiens, UniProt O43364 129-215, R185T) (O43364 129-215 R185T): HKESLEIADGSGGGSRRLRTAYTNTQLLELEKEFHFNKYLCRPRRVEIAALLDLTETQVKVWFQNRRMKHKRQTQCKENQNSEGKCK
Chain of HOXA2 (Homo sapiens, UniProt O43364 129-215) (O43364 129-215): as the sequence (O43364 129-215 R185T) above, with T57R counted along it
Chain of CRX (Homo sapiens, UniProt O43186 26-111, R41L) (O43186 26-111 R41L): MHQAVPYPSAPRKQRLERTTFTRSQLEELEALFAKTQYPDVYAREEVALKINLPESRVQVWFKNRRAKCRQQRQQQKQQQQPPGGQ
Chain of CRX (Homo sapiens, UniProt O43186 26-111, E42D) (O43186 26-111 E42D): as the sequence (O43186 26-111 R41L) above, with L16R, E17D counted along it
Chain of ALX4 (Homo sapiens, UniProt Q9H161 200-286) (Q9H161 200-286): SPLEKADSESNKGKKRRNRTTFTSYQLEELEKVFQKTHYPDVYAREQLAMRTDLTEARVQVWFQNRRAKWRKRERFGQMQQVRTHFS
Chain of HOXA2 (Homo sapiens, UniProt O43364 129-215, Y150S) (O43364 129-215 Y150S): as the sequence (O43364 129-215 R185T) above, with Y22S, T57R counted along it
Chain of PRRX1 (Homo sapiens, UniProt P54821 80-166, F113S) (P54821 80-166 F113S): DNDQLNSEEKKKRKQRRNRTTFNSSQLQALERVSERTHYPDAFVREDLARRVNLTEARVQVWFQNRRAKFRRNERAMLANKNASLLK
Chain of PRRX1 (Homo sapiens, UniProt P54821 80-166) (P54821 80-166): as the sequence (P54821 80-166 F113S) above, with S34F counted along it
Chain of ALX4 (Homo sapiens, UniProt Q9H161 200-286, Q225E) (Q9H161 200-286 Q225E): as the sequence (Q9H161 200-286) above, with Q26E counted along it
Chain of CRX (Homo sapiens, UniProt O43186 26-111) (O43186 26-111): as the sequence (O43186 26-111 R41L) above, with L16R counted along it
Chain of HOXA2 (Homo sapiens, UniProt O43364 129-215, R185K) (O43364 129-215 R185K): as the sequence (O43364 129-215 R185T) above, with T57K counted along it

For GCCGTCGC, the binding signal in assay [1] is 6.39 upbm affinity estimate (log intensity, higher = more binding, comparable within an allelic series); in [2] it was 8.32 upbm affinity estimate (log intensity, higher = more binding, comparable within an allelic series); in assay [3], 9.29 upbm affinity estimate (log intensity, higher = more binding, comparable within an allelic series); in [4], 6.51 upbm affinity estimate (log intensity, higher = more binding, comparable within an allelic series); in [5] it was 8.21 upbm affinity estimate (log intensity, higher = more binding, comparable within an allelic series); in [6], 6.58 upbm affinity estimate (log intensity, higher = more binding, comparable within an allelic series). The binding signal was 6.45 upbm affinity estimate (log intensity, higher = more binding, comparable within an allelic series) in assay [7]; 6.53 upbm affinity estimate (log intensity, higher = more binding, comparable within an allelic series) in [8]; 8.17 upbm affinity estimate (log intensity, higher = more binding, comparable within an allelic series) in [9]; 9.58 upbm affinity estimate (log intensity, higher = more binding, comparable within an allelic series) in assay [10].
As for CACGGCGG, the binding signal was 6.53 upbm affinity estimate (log intensity, higher = more binding, comparable within an allelic series) in [1]; 9.01 upbm affinity estimate (log intensity, higher = more binding, comparable within an allelic series) in [11]; 6.43 upbm affinity estimate (log intensity, higher = more binding, comparable within an allelic series) in [4]; 6.49 upbm affinity estimate (log intensity, higher = more binding, comparable within an allelic series) in assay [6]; 6.56 upbm affinity estimate (log intensity, higher = more binding, comparable within an allelic series) in assay [7]; 6.49 upbm affinity estimate (log intensity, higher = more binding, comparable within an allelic series) in [8]. Besides, the binding signal in [12] was 8.99 upbm affinity estimate (log intensity, higher = more binding, comparable within an allelic series).
CAGGCCGG: the binding signal in [1] is 6.44 upbm affinity estimate (log intensity, higher = more binding, comparable within an allelic series); in [11], 8.91 upbm affinity estimate (log intensity, higher = more binding, comparable within an allelic series); in assay [4], 6.33 upbm affinity estimate (log intensity, higher = more binding, comparable within an allelic series); in [13], 7.05 upbm affinity estimate (log intensity, higher = more binding, comparable within an allelic series); in [14] it was 10.1 upbm affinity estimate (log intensity, higher = more binding, comparable within an allelic series); in assay [6], 6.48 upbm affinity estimate (log intensity, higher = more binding, comparable within an allelic series). For the same sequence, the binding signal in assay [7] was 6.33 upbm affinity estimate (log intensity, higher = more binding, comparable within an allelic series); in [8] it was 6.4 upbm affinity estimate (log intensity, higher = more binding, comparable within an allelic series); in assay [15], 10.3 upbm affinity estimate (log intensity, higher = more binding, comparable within an allelic series); in [16], 7.13 upbm affinity estimate (log intensity, higher = more binding, comparable within an allelic series); in [12] it was 8.84 upbm affinity estimate (log intensity, higher = more binding, comparable within an allelic series).
As for AGAGGCAC, the binding signal in assay [1] is 6.29 upbm affinity estimate (log intensity, higher = more binding, comparable within an allelic series); in assay [17], 8.1 upbm affinity estimate (log intensity, higher = more binding, comparable within an allelic series); in assay [18], 8.02 upbm affinity estimate (log intensity, higher = more binding, comparable within an allelic series); in assay [4], 6.48 upbm affinity estimate (log intensity, higher = more binding, comparable within an allelic series); in assay [6] it was 6.44 upbm affinity estimate (log intensity, higher = more binding, comparable within an allelic series); in assay [7] it was 6.5 upbm affinity estimate (log intensity, higher = more binding, comparable within an allelic series). The binding signal in [8] is 6.64 upbm affinity estimate (log intensity, higher = more binding, comparable within an allelic series).
